Test results: PubChem BioAssay (Tox21)
Several values for one entry are separate records, joined by “and”; a condition that tells them apart may be missing. Equal values may be shown once. Inconclusive results are not listed. Activity calls are given as the source filed them. Unless noted, calls come from the whole dose curve; as a rule, active = well fitted curve in the direction sought with a large enough effect in the repeat runs; inconclusive = weak or mixed curves; inactive = no such curve, though single readings can be large; an effect the other way counts as inactive or inconclusive.

Experiments:
[1] = qHTS assay for small molecule agonists of the p53 signaling pathway (AID 651631; calls by dose curve; note: nearly all actives have a fitted effect of over 15% in size; note: potency is the fitted concentration of half-maximal effect)
Method in brief: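 We treat p53RE-bla HCT-116 cells with compounds for 16 h at 37 °C, add LiveBLAzer B/G FRET substrate for 2 h at room temperature, and measure fluorescence intensity.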

[2] = qHTS assay for small molecules that induce genotoxicity in human embryonic kidney cells expressing luciferase-tagged ATAD5 (AID 651632); note: nearly all actives have a fitted effect of over 15% in size; note: potency is the fitted concentration of half-maximal effect
Method in brief: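 Test compounds were delivered by pin tool onto HEK293T reporter cells (2,000/well) expressing ATAD5 fused to luciferase. After 16 hr at 37C, 5% CO2, Amplite was added for 30 min at room temperature and luminescence was measured.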

[3] = qHTS assay for small molecule agonists of the p53 signaling pathway - cell viability (AID 651633; calls by dose curve; note: nearly all actives have a fitted effect of over 30% in size; note: potency is the fitted concentration of half-maximal effect)
Method in brief: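 p53RE-bla cells were treated with compound for 16 hours at 37 C. Cytotoxicity was then measured as CellTiter-Glo luminescence after 30 min at room temperature.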

[4] = qHTS assay for small molecule disruptors of the mitochondrial membrane potential - cell viability (AID 720634; calls by dose curve; note: nearly all actives have a fitted effect of over 20% in size; note: potency is the fitted concentration of half-maximal effect)
Method in brief: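 Same-well counter-screen: following the MMP dye addition, CellTiter-Glo was added to 1 hr compound-treated HepG2 cells and luminescence read after 30 min at room temperature.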

[5] = qHTS assay for small molecule disruptors of the mitochondrial membrane potential (AID 720635); note: potency is the fitted concentration of half-maximal effect
Method in brief: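 HepG2 cells exposed to compound 1 hr at 37C, then Mito-MPS dye 30 min. Ratio read of aggregate (540/590 nm) versus monomer (490/535 nm) fluorescence.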

[6] = qHTS assay to test for compound auto fluorescence at 590 nm (red) in HepG2 cells (AID 720674)
Method in brief: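 HepG2 cells, 2,000 per well in MEM with 10% FBS, attached overnight at 37 C, then got 23 nL compound or DMSO. After 1 hr at 37 C, 5% CO2, red fluorescence was read at 540/590 nm against Rose Bengal sodium as reference.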

[7] = qHTS assay to test for compound auto fluorescence at 535 nm (green) in HepG2 cells (AID 720675)
[8] = qHTS assay to test for compound auto fluorescence at 460 nm (blue) in HEK293 cells (AID 720678)
Method in brief: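 After cell attachment (4-5 hr, 37C), compounds were pinned onto HEK293 monolayers in 10% dialyzed FBS medium. The blue channel (405/460 nm) was read following overnight culture. Equivalency was calculated against triamterene.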

[9] = qHTS assay to test for compound auto fluorescence at 590 nm (red) in HEK293 cells (AID 720679)
Method in brief: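 Plates of HEK293 cells (10% dialyzed FBS) are treated with 23 nL compound or DMSO vehicle after a 4-5 hr attachment period, incubated overnight at 37C, and read for red fluorescence at 540/590nm.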

[10] = qHTS assay for small molecules that induce genotoxicity in human embryonic kidney cells expressing luciferase-tagged ATAD5 - cell viability (AID 651634; calls by dose curve; note: nearly all actives have a fitted effect of over 25% in size; note: potency is the fitted concentration of half-maximal effect)
Method in brief: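 Quantitative high-throughput format. HEK293T cells expressing ATAD5 fused to luciferase were plated at 2,000 cells/well and treated 15.5 hr with compound versus DMSO. Viability was determined by fluorescent live-cell protease substrate, 30 min at 37C.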

Measured: Potency

COc1ccc2c3c1O[C@H]1[C@H](O)CC[C@H]4[C@@H](C2)N(C)CC[C@@]341
not listed: [10]
inactive: all other assays above

Cc1nn(-c2cc(NS(C)(=O)=O)c(Cl)cc2Cl)c(=O)n1C(F)F
not listed: [5] | [10]
inactive: all other assays above

CO/N=C(\C(=O)OC)c1ccccc1CO/N=C(\C)c1cccc(C(F)(F)F)c1
active: [1] 1.09 µM | [4] 21.7 µM | [5] 9.69 µM
not listed: [3]
inactive: all other assays above

NC(=O)C(Cl)Cl
not listed: [3]
inactive: all other assays above

O=C1C2(Cl)C3(Cl)C4(Cl)C(Cl)(Cl)C5(Cl)C3(Cl)C1(Cl)C5(Cl)C24Cl (centres undefined)
active: [1] 60.1 µM | [3] 37.9 µM | [4] 1.9 µM | [5] 536 nM and 585 nM
not listed: [10]
inactive: all other assays above

CC(C)Br
not listed: [3] | [5]
inactive: all other assays above

N#Cc1ccc(N(CC(N)=O)CC(F)(F)F)cc1C(F)(F)F
not listed: [5] | [6] | [10]
inactive: all other assays above

CN1[C@@H]2CC[C@H]1CC(O)C2 (some centres undefined)
not listed: [3] | [6]
inactive: all other assays above

CC(Cl)CCl (centres undefined)
not listed: [10]
inactive: all other assays above

C[C@H]1[C@H](c2ccc(Cl)cc2)SC(=O)N1C(=O)NC1CCCCC1
active: [5] 15.4 µM
not listed: [4] | [6]
inactive: all other assays above

CCN(CC)Cc1nccn1-c1ccc([N+](=O)[O-])cc1C(=O)c1ccccc1Cl
not listed: [3]
inactive: all other assays above

CC(O)C(=O)[O][Hg][c]1ccccc1 (centres undefined)
active: [1] 0.545 µM | [2] 0.0969 µM | [3] 0.217 µM | [4] 5.45 µM | [5] 2.73 µM
inactive: [6] | [7] | [8] | [9]

N#CCCl
not listed: [3] | [6] | [10]
inactive: all other assays above

C#CC1(O)CCCCC1
not listed: [3] | [5] | [6]
inactive: all other assays above

O=[N+]([O-])c1ccccc1-c1ccccc1
not listed: [10]
inactive: all other assays above

Nc1ccccc1-c1ccccc1
not listed: [5] | [10]
inactive: all other assays above

CN/C(=N\[N+](=O)[O-])NCc1cnc(Cl)s1
not listed: [3] | [5]
inactive: all other assays above

[O]=[Cr][O][Cr]=[O]
inactive: [1] | [2] | [6] | [7] | [8] | [9]

CC[C@]1(O)CC[C@H]2[C@@H]3CCC4=CCCC[C@@H]4[C@H]3CC[C@@]21C
active: [1] 3.76 µM | [10] 10.6 µM | [5] 7.5 µM
not listed: [3] | [4]
inactive: all other assays above

C=Cc1cccc(CCl)c1
not listed: [3]
inactive: all other assays above

O=[N+]([O-])c1ccc(Cl)c(Cl)c1Cl
not listed: [3] | [5]
inactive: all other assays above

Cc1cc(C2CC2)nc(Nc2ccccc2)n1
not listed: [4] | [5]
inactive: all other assays above

ClC1=C(Cl)[C@]2(Cl)[C@@H]3[C@H]4C[C@H]([C@@H]5O[C@H]45)[C@@H]3[C@@]1(Cl)C2(Cl)Cl
active: [5] 16.8 µM and 19.3 µM
not listed: [3]
inactive: all other assays above

CCN(CC)C(=O)N[C@@H]1C=C2c3cccc4[nH]cc(c34)C[C@@H]2N(C)C1
active: [5] 1.68 µM
not listed: [6] | [10]
inactive: all other assays above

CN=C=O
not listed: [2] | [5] | [6]
inactive: all other assays above
